PAD4 FP inh = inhibitors of human PAD4. Q9UM07. recombinant PAD4, RCA probe fluorescence polarization. inhibition, % at 6.36 µM. 330,000 tested, 0.41% active;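 active = percent inhibition above a cutoff equal to the mean of all tested compounds plus 3 SD, cut at about 15% in these data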;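 note: 0% = PAD4 with RCA probe and DMSO and 100% = probe without PAD4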
Target sequence (Q9UM07 whole entry, looked up): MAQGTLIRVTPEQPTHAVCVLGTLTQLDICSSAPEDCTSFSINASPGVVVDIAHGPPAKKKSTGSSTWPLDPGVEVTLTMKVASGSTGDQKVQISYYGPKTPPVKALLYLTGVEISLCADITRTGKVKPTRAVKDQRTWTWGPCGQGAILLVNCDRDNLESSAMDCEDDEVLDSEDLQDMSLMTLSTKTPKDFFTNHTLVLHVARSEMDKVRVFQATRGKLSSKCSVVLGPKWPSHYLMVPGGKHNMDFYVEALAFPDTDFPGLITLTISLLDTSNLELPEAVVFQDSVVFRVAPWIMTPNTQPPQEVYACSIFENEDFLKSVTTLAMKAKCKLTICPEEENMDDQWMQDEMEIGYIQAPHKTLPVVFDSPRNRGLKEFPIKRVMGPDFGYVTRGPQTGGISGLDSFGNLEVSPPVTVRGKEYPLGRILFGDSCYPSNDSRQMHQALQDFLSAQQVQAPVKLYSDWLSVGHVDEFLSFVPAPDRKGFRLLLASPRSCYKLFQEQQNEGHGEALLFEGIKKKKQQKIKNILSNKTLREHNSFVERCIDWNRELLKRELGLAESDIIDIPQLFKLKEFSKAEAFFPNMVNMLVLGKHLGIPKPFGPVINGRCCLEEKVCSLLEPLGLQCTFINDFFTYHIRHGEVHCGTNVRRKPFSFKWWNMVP
LYPLA1 inh = blocks human lysophospholipase 1, a PME1 counter-screen. O75608. recombinant LYPLA1, FP-Rh probe fluorescence polarization. inhibition, % at 5.9 µM. 320,000 tested, 0.16% active. AID 2174;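 active = inhibition above the mean of all tested compounds plus 3 SD, set per campaign, cut at about 14% in these data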;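 note: inhibitors block serine hydrolase probe labeling of LYPLA1 so polarization falls; 0% = enzyme with DMSO and 100% = wells lacking LYPLA1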
GSTO1 inh = GSTO1 inhibition, counter-screen for RBBP9 inhibitors; 300,000 tested, 1.1% active; recombinant GSTO1, activity-based probe fluorescence polarization; inhibition, % at 5.96 µM; P78417;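 active = inhibition above the campaign mean inhibition plus 3 SD, cut at about 35% in these data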;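 note: 0% = GSTO1-1 with DMSO and 100% = wells lacking GSTO1-1 enzyme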
PME-1 primary = blocks human protein phosphatase methylesterase 1; Q9Y570; recombinant PME-1, FP-Rh probe fluorescence polarization; inhibition, % at 5.9 µM; 320,000 tested, 0.53% active; AID 2130;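 active = inhibition above the campaign mean of all compounds plus 3 SD, cut at about 26% in these data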;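 note: competitive labeling of PME-1 active site by serine hydrolase directed probe; 0% = PME-1 with DMSO and 100% = wells lacking PME-1 enzyme; inhibitors block probe labeling so polarization falls and inhibition rises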
Fam108B inh = Fam108B inhibition, counter-screen for RBBP9 inhibitors | 300,000 tested, 0.33% active | recombinant Fam108B, FP-Rh probe fluorescence polarization | inhibition, % at 9.51 µM;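 active = inhibition above the screen mean inhibition plus 3 SD, computed separately per campaign, cut at about 18% in these data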;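 note: inhibitors lower polarization as less probe binds the enzyme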
LYPLA2 inh = counter-screen for PME1 inhibitors: inhibitors of human LYPLA2; inhibition, % at 5.9 µM; 320,000 tested, 0.38% active; AID 2177; recombinant LYPLA2, FP-Rh probe fluorescence polarization;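 active = inhibition above the screen-wide mean plus 3 SD, limit set per campaign, cut at about 26% in these data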;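 note: 0% = LYPLA2 with DMSO and 100% = wells lacking LYPLA2 enzyme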
Fam108b confirm = confirmation of mouse Fam108b serine hydrolase inhibitors; inhibition, % at 9.51 µM; recombinant Fam108b, FP-Rh probe fluorescence polarization; 930 tested, 44% active; AID 1978; shares compounds with Fam108B inh;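 active = inhibition above a limit from the primary screen, the mean over all compounds plus 3 SD, cut at about 19% in these data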;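 note: 0% = median of active Fam108b wells and 100% = catalytically dead S170A mutant; inhibitors free the probe so polarization falls as inhibition rises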
Fam108b ABPP HTS = mouse ABHD17B inhibition. shares compounds with Fam108B inh. recombinant Fam108b, gel-based ABPP, fluorophosphonate probe. inhibition, % at 20 µM. 260 tested, 44% active. AID 588649; in the data active = inhibition above about 40%
* marks the source's active call; other numbers are inactive results; / = not tested or not shown. Compounds with a hit are over-represented: about 1.8% of the library has one in this group of screens.

SMILES	PAD4 FP inh	LYPLA1 inh	GSTO1 inh	PME-1 primary	Fam108B inh	LYPLA2 inh	Fam108b confirm	others
N#CC1=C(c2ccccc2)/C(=C/c2ccccc2)OC1=O	-1	8	3	11	19*	4	23*
CC(=O)N1CCN(C(=O)c2ccc(C)c(S(=O)(=O)N3CCCCC3)c2)CC1	0	/	/	/	/	/	/
CSC1=NSC2=NC(=O)/C(=C/c3coc4ccccc4c3=O)C(=N)N12	-25	-8	-82	13	41*	-9	52*	Fam108b ABPP HTS=0
NC(=O)c1ccc(Oc2cccc3cccnc23)c([N+](=O)[O-])c1	0	0	7	4	4	10	/
COc1cccc(C(=O)/C=C/Nc2ccc(S(=O)(=O)Nc3ccc(C(C)=O)cc3)cc2)c1	8	-17	-9	-2	0	-15	/
O=c1[nH]c(-[n+]2ccc3ccccc3c2)c(/C=N/N=C(\[O-])c2ccccc2)s1	0	3	11	14	18*	2	17
O=C(NN=Cc1ccc(O)cc1)c1cccc(NN=Cc2ccc(O)cc2)c1	/	/	/	/	/	/	/	Fam108b ABPP HTS=95*
CCOC(=O)c1ccc(NC(=O)Nc2cc(C)cc(C)n2)cc1	0	-3	-7	-3	2	-1	/
O=[N+]([O-])c1ccc(NN=Cc2ccccc2O)cc1	/	/	/	/	/	/	/	Fam108b ABPP HTS=90*
O=C(N/N=C/c1ccc(O)cc1O)c1ccc(CN2C(=O)c3cccc4cccc2c34)cc1	-8	-38	-48	-36	38*	-51	28*
Cc1ccc(/C=C\c2nccc3c2[nH]c2ccccc23)cc1	-5	-14	-36	-45	24*	-32	10
CSc1ccc(C=NNc2ccc(S(=O)(=O)Nc3ccccc3C(=O)O)cc2[N+](=O)[O-])cc1	-6	/	/	/	/	/	/
COc1ccc(/C=N/NC(=O)c2cccc([N+](=O)[O-])c2)cc1OS(=O)(=O)c1ccccc1	3	2	1	2	31*	-3	26*
CCC(=O)Oc1ccc(C/C(=N\O)c2ccc(O)cc2O)o1	3	7	25	36*	26*	4	18
COc1ccc(NC(=O)CO/N=C2\CCCc3nonc32)cc1	-7	-2	0	-3	0	-1	/
CC(C)(C)c1ccc(-c2nc3n(c(=O)c2C#N)CCS3)cc1	-3	4	0	2	-3	8	/
CCOC(=O)C1=C(C)N=c2s/c(=C\c3ccc(O)c([N+](=O)[O-])c3)c(=O)n2C1c1ccccc1OC (centres undefined)	0	2	34	6	28*	0	45*
CCCCOc1ccc(C2OC34CCCCC3C(C#N)(C#N)C2(C#N)C(=N)O4)cc1 (centres undefined)	15	11	25	22	13	16	/
O=C(Nc1ccc2c(c1)OCO2)[C@@H]1[C@@H]2C(=O)N(C3CCCCC3)C(=O)[C@@H]2C2c3ccccc3C=CN21 (some centres undefined)	-9	-2	15	4	8	6	/
O=C(NCCCO)Nc1ccc2nc(-c3ccco3)c(-c3ccco3)nc2c1	7	-8	66*	9	52*	4	/
Oc1ccc(C2C[C@H]3CC[C@@H]2C3)cc1O (some centres undefined)	-6	-2	42*	10	5	-2	/
CCCS(=O)(=O)N1CCN=C1SCc1ccc(F)cc1	2	-1	4	-4	3	-7	/
CN(CC(=O)O/N=C(\N)c1cccc([N+](=O)[O-])c1)S(=O)(=O)c1ccccc1	-4	-5	8	8	1	-2	/
COc1ccc(Nc2ncnc3sc(-c4ccccc4)cc23)cc1OC	2	2	0	39*	54*	-6	-12
CC(=O)N1CCN(C(=O)COC(=O)/C=C/c2ccccc2[N+](=O)[O-])CC1	-3	/	/	/	/	/	/
SMILES	PAD4 FP inh	LYPLA1 inh	GSTO1 inh	PME-1 primary	Fam108B inh	LYPLA2 inh	Fam108b confirm	others
CCc1ccc2c(c1)C(=O)C(=O)N2CCS(=O)(=O)c1ccccc1	-1	0	6	1	3	-5	/
O=C(Nc1cccc(C(F)(F)F)c1)Nc1ccc(N2CCCC2)c(S(=O)(=O)Nc2ccccc2Cl)c1	0	-13	-26	20	35*	5	32*	Fam108b ABPP HTS=95*
Cc1ccc(NC(=O)CC(=O)c2ccc([N+](=O)[O-])cc2)cc1S(=O)(=O)Nc1cccc(Cl)c1	-1	-7	-44	9	25*	-10	14
Cc1ccc(Nc2nc(-c3sc(NC(=O)c4ccc([N+](=O)[O-])cc4)nc3C)cs2)cc1	2	-24	3	11	22*	-13	8
Cc1cc([N+](=O)[O-])nn1CCCC(=O)Nc1cc(Cl)ccc1Cl	-2	-2	-2	5	1	1	/
Cc1ccc(Nc2nc(-c3ccc(S(=O)(=O)N4CCCC4)cc3)cs2)cc1C	-2	-14	-6	12	8	-5	/
O=C(Nc1cccc(-c2csc(Nc3ccc(Cl)cc3)n2)c1)c1cccc(C(F)(F)F)c1	0	-22	-8	4	27*	-14	-14
CC(=O)Nc1ccc(NC(=O)CC(C)n2ccnc2)cc1 (centres undefined)	-1	2	4	-6	1	-1	/
COCc1cc(=O)n2[nH]c(C)cc2n1	1	0	3	-4	-4	3	/
CCc1cc2ccccc2nc1Cl	1	3	0	-1	0	0	/
COc1cccc(N=Nc2ccc3ccccc3c2O)c1	-7	-5	0	7	19*	-4	5
O=C(CSCC(=O)Nc1ccccc1)N/N=C/c1c(O)ccc2ccccc12	-1	-12	3	-1	5	-8	/
COc1ccc(C2CC(=O)Oc3ccc(OC)cc32)cc1 (centres undefined)	2	/	/	/	/	/	/
COc1ccc(S(=O)(=O)N2CCCCC2)cc1NC(=O)C1CC1C (centres undefined)	-4	0	/	3	/	-2	/
CCN(CC)S(=O)(=O)c1ccc(Nc2nc3ccccc3n3nnnc23)cc1	-9	-20	-35	10	26*	-16	13
CCC(C(=O)Nc1cc(Cl)c(OC)cc1OC)c1ccccc1 (centres undefined)	-5	1	2	2	-3	6	/
O=C(O)CC1S/C(=N/N=C/C=C/c2ccccc2[N+](=O)[O-])NC1=O (centres undefined)	0	-2	-2	0	1	2	/
CC(C)Nc1nnc(SCC(=O)Nc2ccc3c(c2)C(=O)c2ccccc2C3=O)s1	-6	-7	3	57*	30*	22	12
